In PubChem BioAssay (NCATS):
Results filed as inconclusive are left out. Activity calls are given as the source filed them. Unless noted, the call rests on the fitted dose curve; in most records, active means well fitted curve in the direction sought with a large enough effect; inconclusive means small, poorly fitted or top-dose-only effect, or another doubt; inactive means no such curve, though single readings can be large; an effect the other way counts as inactive or inconclusive.

Assays:
[1] = molecular target: DNA repair nuclease/redox regulator APEX1 (Homo sapiens) (UniProt P27695); assay: qHTS Validation Assay for Inhibitors of the Human Apurinic/apyrimidinic Endonuclease 1 (APE1) (AID 1705;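 further: TAMRA fluorescence gain over two minutes as APE1 cuts a quenched THF abasic duplex; series mostly up to about 57 µM; on the % scale 0 is the no-effect control and ±100 the full control effect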)
Procedure, shortened: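 Read-out: TAMRA fluorescence (525 nm ex, 598 nm em) from cleavage of a quenched THF abasic-site duplex, 50 nM final; activity taken as intensity change between third and first of three reads 60 s apart.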

[2] = Counterscreen for APE1 Inhibitors: Fluorescent Dye Displacement Validation Assay (AID 1707);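 further: plate controls were ThO with dsDNA and no compound for no effect and ThO without dsDNA for full effect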
Procedure, shortened: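 Reaction mixture of 250 nM Thiazole Orange and 50 nM double-stranded abasic-site DNA was dispensed, compounds were pin-transferred, and fluorescence was read at endpoint (480 nm ex, 540 nm em). Reduced fluorescence indicated dye displacement by DNA binding.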

[3] = molecular target: Endonuclease 4 (Escherichia coli (strain K12)) (UniProt P0A6C1); assay: Counterscreen for APE1 Inhibitors: qHTS Validation Assay for Inhibitors of Endonuclease IV (AID 1708); further: on the % scale 0 is the no-effect control and ±100 the full control effect
Procedure, shortened: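 Incision of a double-stranded 50 nM TAMRA/BHQ-2 abasic substrate was followed kinetically (525/598 nm, reads every 60 s) after 15 min enzyme–compound preincubation with 2 nM EndoIV in pH 7.5 Tris buffer with MgCl2, DTT and Tween-20; concentration-response format.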

[4] = qHTS for differential inhibitors of proliferation of Plasmodium falciparum line 7G8 (AID 1815);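 further: potency means the concentration at half of the fitted maximal effect; parasite growth measured after three days of incubation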
[5] = qHTS for differential inhibitors of proliferation of Plasmodium falciparum line Dd2 (AID 1882); settings: Potency: Plasmodium falciparum Dd2 proliferation inhibition;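 further: series mostly up to about 29 µM; plate controls were DMSO vehicle for no effect and 0.29 µM artemisinin for full effect; nearly all actives have a fitted effect of over 65% in size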
Procedure, shortened: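 SYBR Green DNA fluorescence (ex 485, em 535 nm) after overnight lysis quantifies parasite growth; compound exposure lasted 72 h at 37 C on infected red cells at 2.5% hematocrit, 0.3% parasitemia (final). Artemisinin 0.29 uM and vehicle wells define normalization.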

[6] = qHTS for differential inhibitors of proliferation of Plasmodium falciparum line W2 (AID 1883); settings: Potency: Plasmodium falciparum W2 proliferation inhibition;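 further: potency means the concentration at half of the fitted maximal effect; parasites grown with compound for 72 h before lysis and staining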
[7] = molecular target: ATP-dependent DNA helicase Q1 (Homo sapiens) (UniProt P46063); assay: qHTS Validation Assay for Inhibitors of RecQ-Like Dna Helicase 1 (RECQ1) (AID 2353);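 further: plate controls were DMSO vehicle for no effect and enzyme-free control for full effect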
Procedure, shortened: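 RECQ1T1 50 nM; forked duplex (20 bp + 30-nt ss tails) 200 nM, ATP 2 mM final; pH 8.0, 2 mM MgCl2, 2.5 ug/ml poly(dI-dC); 15 min compound preincubation; discontinuous kinetic read over 2 h at RT.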

[8] = Quantitative high throughput screen for delayed death inhibitors of the malarial parasite plastid, 48 hour incubation (AID 488752); further: on the % scale 0 is the no-effect control and ±100 the full control effect; nearly all actives have a fitted effect of over 65% in size
Procedure, shortened: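 First, compound was pinned into RPMI 1640 medium containing 0.5% Albumax. Next, reporter-parasite-infected erythrocytes were added to 2% hematocrit and 0.1% parasitemia. After 48 h at 37 C under 5% CO2, luciferase detection reagent was added and luminescence read.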

[9] = molecular target: Transient receptor potential cation channel subfamily V member 1 (Homo sapiens) (UniProt Q8NER1); assay: HTS Assay for Compounds that Act as Enhancers of the Vanilloid Receptor 1 (AID 488979); further: 0% is about no effect
Procedure, shortened: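 Calcium influx kinetics via Fluo-8 (480/520 nm) in TRPV1-expressing cells, 2000/well cultured overnight at 35.5C. Compound-alone read 3 min (agonist phase), followed by EC20 capsaicin challenge for 2 min (enhancer phase).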

[10] = molecular target: Thyrotropin receptor (Homo sapiens) (UniProt P16473); assay: qHTS Assay for Antagonists of the Thyroid Stimulating Hormone Receptor (AID 488980); further: series mostly up to about 58 µM; 0% is about no effect
Procedure, shortened: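 TSHR-HEK293 cells; 70 uM RO 20-1724 PDE inhibitor; compound + EC80 TSH (4 nM final); anti-cAMP cryptate antibody/cAMP-d2 in lysis buffer, 30 min RT; HTRF 665/620 nm read.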

[11] = molecular target: Thyrotropin-releasing hormone receptor (Homo sapiens) (UniProt P34981); assay: qHTS for Small Molecule Agonists and Allosteric Enhancers of Human TRH Receptor: Validation Screen for Agonists (AID 493127;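 active means calcium activation more than 3 SD above the typical response in the agonist read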;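 further: intracellular calcium rise by fluo-8 fluorescence before TRH EC20 addition; 0% is about no effect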); settings: TRH receptor agonist cell assay; at 2 µM; hits give high values
Procedure, shortened: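 Compounds are added by online pintool to dye-loaded TRHR cells while fluorescence is recorded every second. A rise in calcium signal during the agonist read marks activation; a later 10 nM TRH addition (EC20) serves the separate enhancer mode.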

[12] = molecular target: Galactokinase (Homo sapiens) (UniProt P51570); assay: qHTS Validation Assay for Inhibitors of Human Galactokinase (GALK) (AID 493189); further: 0% is about no effect
Procedure, shortened: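 Luminescence from leftover ATP (Kinase-Glo Plus, 10 min) served as read-out after a 1 h room-temperature reaction of 5 nM GALK, 100 uM galactose and 35 uM ATP at pH8.0.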

[13] = Validation screen for small molecules that induce DNA re-replication in SW480 colon adenocarcinoma cells (AID 504364); further: 0% is about no effect
Procedure, shortened: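 Image-based qHTS: compounds were incubated with SW480 cells for 48 hr, nuclei stained with Hoechst, and per-nucleus fluorescence intensity scanned to flag cells with excess DNA content.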

[14] = molecular target: Rap guanine nucleotide exchange factor 3 (Homo sapiens) (UniProt O95398); assay: Counterscreen qHTS for antagonist of cAMP-regulated guanine nucleotide exchange factor 3 (EPAC1) (AID 1645888);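 further: fluorescence loss as bound BODIPY-GDP is released from Rap1B; % of control where 0% means no effect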
Procedure, shortened: (§1)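 Rap1B-BODIPY-GDP 250 nM + GDP 50 uM; cpds 7-pt, final 9.74 nM–152 uM (activator mode) or from 7.32 nM upwards (inhibitor mode); RT; FI 480/540 nm at 5 and 30 min, then ± cAMP, reread.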

[15] = molecular target: Rap guanine nucleotide exchange factor 3 (Homo sapiens) (UniProt O95398); assay: Counterscreen qHTS for agonist of cAMP-regulated guanine nucleotide exchange factor 3 (EPAC1) (AID 1645889); further: % of control where 0% means no effect; nearly all actives have a fitted effect of over 40% in size
Procedure, shortened: as §1

[16] = qHTS for differential inhibitors of proliferation of Plasmodium falciparum line GB4 (AID 1816); settings: Potency: Plasmodium falciparum GB4 proliferation inhibition;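 further: potency means the concentration at half of the fitted maximal effect; parasite growth measured after 72 h incubation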
[17] = molecular target: Ferritin light chain (Equus caballus) (UniProt P02791); assay: qHTS Validation Assay for Identification of Novel General Anesthetics (AID 2323); further: series mostly up to about 77 µM; on the % scale 0 is the no-effect control and ±100 the full control effect
Procedure, shortened: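 10 uM horse-spleen apoferritin + 1-AMA (50% saturated, PBS); cpd pin-transferred, 10 min RT. Ex 380/Em 535 nm endpoint. Activity normalized between free 1-AMA and 1-AMA/apoferritin; 4-parameter Hill fit of concentration-response.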

Sequence of Thyrotropin-releasing hormone receptor (Homo sapiens) (P34981 whole entry, looked up): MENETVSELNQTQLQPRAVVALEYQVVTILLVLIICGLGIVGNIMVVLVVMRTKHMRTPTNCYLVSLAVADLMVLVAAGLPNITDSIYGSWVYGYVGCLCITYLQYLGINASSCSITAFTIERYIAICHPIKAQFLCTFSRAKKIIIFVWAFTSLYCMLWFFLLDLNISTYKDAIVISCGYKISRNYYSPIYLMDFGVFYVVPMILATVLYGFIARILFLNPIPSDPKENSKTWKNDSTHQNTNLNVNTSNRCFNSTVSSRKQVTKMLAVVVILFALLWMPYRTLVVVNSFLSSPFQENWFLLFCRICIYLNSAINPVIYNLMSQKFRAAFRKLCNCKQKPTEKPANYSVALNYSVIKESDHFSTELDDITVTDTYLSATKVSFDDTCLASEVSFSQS
Sequence of ATP-dependent DNA helicase Q1 (Homo sapiens) (P46063 whole entry, looked up): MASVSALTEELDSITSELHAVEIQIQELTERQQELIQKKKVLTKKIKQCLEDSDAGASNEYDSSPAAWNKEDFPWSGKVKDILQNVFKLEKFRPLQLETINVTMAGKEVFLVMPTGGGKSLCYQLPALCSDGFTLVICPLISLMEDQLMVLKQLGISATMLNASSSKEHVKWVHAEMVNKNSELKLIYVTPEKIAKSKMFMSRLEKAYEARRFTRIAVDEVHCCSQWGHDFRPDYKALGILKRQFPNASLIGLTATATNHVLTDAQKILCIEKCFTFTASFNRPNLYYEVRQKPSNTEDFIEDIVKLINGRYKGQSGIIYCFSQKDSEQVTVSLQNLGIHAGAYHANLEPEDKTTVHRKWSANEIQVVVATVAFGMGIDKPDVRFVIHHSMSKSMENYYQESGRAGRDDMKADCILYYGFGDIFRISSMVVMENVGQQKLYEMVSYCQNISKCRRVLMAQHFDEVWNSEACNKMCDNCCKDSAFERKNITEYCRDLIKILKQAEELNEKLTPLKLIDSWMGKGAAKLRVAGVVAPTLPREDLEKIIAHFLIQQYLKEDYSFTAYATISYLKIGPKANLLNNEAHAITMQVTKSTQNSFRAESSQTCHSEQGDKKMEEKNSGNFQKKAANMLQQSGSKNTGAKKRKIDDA
Sequence of Transient receptor potential cation channel subfamily V member 1 (Homo sapiens) (Q8NER1 whole entry, looked up): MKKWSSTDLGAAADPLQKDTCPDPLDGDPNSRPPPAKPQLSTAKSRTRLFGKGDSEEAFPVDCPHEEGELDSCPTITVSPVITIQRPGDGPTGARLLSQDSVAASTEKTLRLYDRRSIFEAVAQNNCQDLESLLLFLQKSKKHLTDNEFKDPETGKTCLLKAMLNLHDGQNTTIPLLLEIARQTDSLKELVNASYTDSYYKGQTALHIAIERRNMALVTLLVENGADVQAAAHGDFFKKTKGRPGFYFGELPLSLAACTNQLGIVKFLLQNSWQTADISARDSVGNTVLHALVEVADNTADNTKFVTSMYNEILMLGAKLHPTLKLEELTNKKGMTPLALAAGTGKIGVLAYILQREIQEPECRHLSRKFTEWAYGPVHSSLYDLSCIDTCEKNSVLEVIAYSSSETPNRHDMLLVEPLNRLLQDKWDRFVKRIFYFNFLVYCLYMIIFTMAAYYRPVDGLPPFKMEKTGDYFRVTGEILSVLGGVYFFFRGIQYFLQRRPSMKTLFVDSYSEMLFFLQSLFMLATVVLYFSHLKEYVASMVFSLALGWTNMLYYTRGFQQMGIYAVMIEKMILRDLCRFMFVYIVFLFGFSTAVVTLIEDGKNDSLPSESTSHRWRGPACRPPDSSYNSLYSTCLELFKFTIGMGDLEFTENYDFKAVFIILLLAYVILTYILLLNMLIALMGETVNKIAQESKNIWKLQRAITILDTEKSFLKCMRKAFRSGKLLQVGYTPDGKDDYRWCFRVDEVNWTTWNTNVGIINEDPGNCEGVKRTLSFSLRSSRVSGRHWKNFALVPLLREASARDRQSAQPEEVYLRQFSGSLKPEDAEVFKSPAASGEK
Sequence of Galactokinase (Homo sapiens) (P51570 whole entry, looked up): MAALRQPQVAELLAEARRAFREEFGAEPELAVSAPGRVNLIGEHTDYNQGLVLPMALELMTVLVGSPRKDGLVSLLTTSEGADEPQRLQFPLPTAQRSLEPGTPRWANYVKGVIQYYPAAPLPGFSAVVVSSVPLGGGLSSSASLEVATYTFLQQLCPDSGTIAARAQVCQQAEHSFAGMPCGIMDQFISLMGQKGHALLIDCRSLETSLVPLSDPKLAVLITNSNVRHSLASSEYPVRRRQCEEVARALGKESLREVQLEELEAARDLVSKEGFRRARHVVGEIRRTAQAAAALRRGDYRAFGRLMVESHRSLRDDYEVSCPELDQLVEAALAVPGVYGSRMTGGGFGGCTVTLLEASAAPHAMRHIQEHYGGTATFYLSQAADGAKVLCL
Sequence of Thyrotropin receptor (Homo sapiens) (P16473 whole entry, looked up): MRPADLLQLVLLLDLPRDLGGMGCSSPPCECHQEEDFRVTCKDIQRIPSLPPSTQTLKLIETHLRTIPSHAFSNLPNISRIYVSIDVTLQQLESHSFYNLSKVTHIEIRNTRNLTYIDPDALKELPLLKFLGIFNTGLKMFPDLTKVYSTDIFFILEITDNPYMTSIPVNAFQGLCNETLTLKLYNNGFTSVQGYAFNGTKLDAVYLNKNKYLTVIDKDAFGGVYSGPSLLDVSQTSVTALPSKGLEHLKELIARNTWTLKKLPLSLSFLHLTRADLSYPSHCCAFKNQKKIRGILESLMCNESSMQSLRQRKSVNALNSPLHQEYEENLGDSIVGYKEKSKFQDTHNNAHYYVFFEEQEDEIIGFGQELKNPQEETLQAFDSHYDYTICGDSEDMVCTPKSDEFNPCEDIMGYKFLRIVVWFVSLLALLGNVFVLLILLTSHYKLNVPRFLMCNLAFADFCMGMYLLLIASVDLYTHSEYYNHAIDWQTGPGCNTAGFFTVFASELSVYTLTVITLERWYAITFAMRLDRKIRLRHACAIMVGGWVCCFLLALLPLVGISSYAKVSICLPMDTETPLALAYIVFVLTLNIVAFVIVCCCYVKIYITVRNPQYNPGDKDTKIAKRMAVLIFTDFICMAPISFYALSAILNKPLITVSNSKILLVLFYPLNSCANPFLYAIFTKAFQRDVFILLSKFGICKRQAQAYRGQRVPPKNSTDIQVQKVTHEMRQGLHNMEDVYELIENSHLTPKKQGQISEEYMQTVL
Sequence of Rap guanine nucleotide exchange factor 3 (Homo sapiens) (O95398 whole entry, looked up): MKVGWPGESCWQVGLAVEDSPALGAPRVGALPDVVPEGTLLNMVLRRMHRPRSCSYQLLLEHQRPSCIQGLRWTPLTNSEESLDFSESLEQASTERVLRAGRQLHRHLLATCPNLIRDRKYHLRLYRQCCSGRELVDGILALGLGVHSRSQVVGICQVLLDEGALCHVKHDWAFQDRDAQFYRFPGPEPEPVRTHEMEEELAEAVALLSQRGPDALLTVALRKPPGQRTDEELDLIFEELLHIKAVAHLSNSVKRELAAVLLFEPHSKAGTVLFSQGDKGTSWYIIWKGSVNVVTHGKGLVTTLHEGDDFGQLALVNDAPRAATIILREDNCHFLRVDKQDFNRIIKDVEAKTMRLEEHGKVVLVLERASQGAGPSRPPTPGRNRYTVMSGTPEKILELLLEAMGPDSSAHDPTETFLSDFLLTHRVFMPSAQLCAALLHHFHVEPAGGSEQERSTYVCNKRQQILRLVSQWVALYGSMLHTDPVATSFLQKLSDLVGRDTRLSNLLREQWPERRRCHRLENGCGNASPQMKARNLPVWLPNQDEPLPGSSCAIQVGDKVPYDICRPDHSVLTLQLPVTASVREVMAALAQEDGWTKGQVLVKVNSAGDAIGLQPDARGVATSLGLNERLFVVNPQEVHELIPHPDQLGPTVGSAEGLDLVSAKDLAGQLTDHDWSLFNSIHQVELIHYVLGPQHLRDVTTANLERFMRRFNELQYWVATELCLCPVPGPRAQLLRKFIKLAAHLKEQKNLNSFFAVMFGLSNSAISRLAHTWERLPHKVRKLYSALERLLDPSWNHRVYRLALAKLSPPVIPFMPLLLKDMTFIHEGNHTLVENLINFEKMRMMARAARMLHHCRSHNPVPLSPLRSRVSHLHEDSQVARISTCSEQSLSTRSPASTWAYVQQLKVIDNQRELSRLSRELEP
Sequence of DNA repair nuclease/redox regulator APEX1 (Homo sapiens) (P27695 whole entry, looked up): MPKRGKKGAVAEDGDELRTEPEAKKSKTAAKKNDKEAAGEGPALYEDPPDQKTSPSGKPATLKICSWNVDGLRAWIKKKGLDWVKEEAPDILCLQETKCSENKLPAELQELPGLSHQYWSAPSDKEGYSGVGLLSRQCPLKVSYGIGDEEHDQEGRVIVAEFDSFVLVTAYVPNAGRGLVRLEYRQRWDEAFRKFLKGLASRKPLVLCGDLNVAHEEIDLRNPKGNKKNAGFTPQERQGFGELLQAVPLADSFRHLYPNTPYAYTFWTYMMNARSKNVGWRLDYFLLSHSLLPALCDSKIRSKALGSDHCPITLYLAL
Sequence of Ferritin light chain (Equus caballus) (P02791 2-175 limits assumed): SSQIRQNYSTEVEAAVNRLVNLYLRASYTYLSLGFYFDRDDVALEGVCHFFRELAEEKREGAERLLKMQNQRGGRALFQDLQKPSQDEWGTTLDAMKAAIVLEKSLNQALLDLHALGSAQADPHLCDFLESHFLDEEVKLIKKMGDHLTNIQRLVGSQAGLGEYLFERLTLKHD

C#C[C@]1(O)CC[C@H]2C3CCC4=Cc5oncc5CC4(C)C3CCC21C (stereo not given in full)
active: Potency [4] 8.91 µM | Potency [6] 8.91 µM
inactive: Potency [1] | outcome [2] | Potency [3] | Potency [5] | outcome [7] | Potency [8] | outcome [9] | outcome [10] | activation [11] 1.44% | outcome [12] | Potency [13]

CCOC(=O)C1CN(S(=O)(=O)c2ccc(C)cc2)c2ccccc2O1 (stereo not given)
inactive: Potency [14]

COc1cc(C2CC(=O)Oc3cc(C)c(Cl)c(C)c32)cc(OC)c1OC (stereo not given)
inactive: activity change, negative = inhibition [14] -10.7% [at 30.8 µM] | activation [15] 28.3% [at 30.8 µM]

CC(=O)SC1CC2=CC(=O)CC[C@]2(C)C2CC[C@@]3(C)[C@@H](CC[C@@]34CCC(=O)O4)C12 (stereo not given in full)
active: Potency [4] 11.2 µM | Potency [16] 7.94 µM | Potency [6] 7.08 µM
inactive: Potency [1] | outcome [2] | Potency [3] | outcome [17] | outcome [7] | Potency [8] | outcome [9] | outcome [10] | activation [11] 1.19% | outcome [12] | Potency [13]
